We go through three compounds from PubChem BioAssay (EPA / NIEHS).

Holding throughout (details): mRNA level, 48 h; actives raise or lower the signal
Read-out in assay [1]: Insulin Like Growth Factor 1 (IGF1), IGF1 (gene 3479)
Nature of the assay: LTEA_HepaRG_IGF1: Life Technologies and Expression Analysis (LTEA) Assay for Insulin Like Growth Factor 1 (IGF1) using HepaRG (AID 2283506). Put shortly: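 Endpoint: IGF1 mRNA change by qRT-PCR, housekeeping-normalized, fitted bidirectionally relative to 0.5% DMSO vehicle. Human HepaRG cells were treated 48 h in serum-free induction medium, eight half-log concentrations topping at 100 uM.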

Read-out in assay [2]: Intercellular Adhesion Molecule 1 (ICAM1), ICAM1 (gene 3383)
Nature of the assay: LTEA_HepaRG_ICAM1: Life Technologies and Expression Analysis (LTEA) Assay for Intercellular Adhesion Molecule 1 (ICAM1) using HepaRG (AID 2283507). Put shortly:
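Readout is qRT-PCR mRNA level, normalized to three housekeeping genes and fitted bidirectionally against 0.5% DMSO vehicle. Human HepaRG cultures received compound for 48 h, top concentration 100 uM with half-log dilutions.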

Read-out in assay [3]: Insulin-like growth factor-binding protein 1 (IGFBP1), IGFBP1 (gene 3484)
Nature of the assay: LTEA_HepaRG_IGFBP1: Life Technologies and Expression Analysis (LTEA) Assay for Insulin-like growth factor-binding protein 1 (IGFBP1) using HepaRG (AID 2283508). An outline of the steps:
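Thawed HepaRG cells are plated for 48 h, switched to serum-free induction medium, then dosed in duplicate for another 48 h (100 uM top, half-log steps). Lysates in RLT go to qRT-PCR, and gain or loss of signal is fitted relative to vehicle.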

Read-out in assay [4]: Interleukin 6 (IL6), IL6 (gene 3569)
As to the kind of experiment: LTEA_HepaRG_IL6: Life Technologies and Expression Analysis (LTEA) Assay for Interleukin 6 (IL6) using HepaRG (AID 2283509). An outline of the steps:
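Changes in IL6 mRNA, up or down relative to 0.5% DMSO controls, were derived from concentration-response curves in human HepaRG cells treated for 48 h at up to 100 uM, with ACTB, GAPDH and POLR2A as normalizers.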

Read-out in assay [5]: Interleukin 6 Receptor (IL6R), IL6R (gene 3570)
As to the kind of experiment: LTEA_HepaRG_IL6R: Life Technologies and Expression Analysis (LTEA) Assay for Interleukin 6 Receptor (IL6R) using HepaRG (AID 2283510).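 For AC50: differentiated human HepaRG liver cells in serum-free induction medium; TaqMan qRT-PCR signal normalized to ACTB GAPDH and POLR2A housekeeping genes.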 An outline of the steps:
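In this HepaRG screen, test chemicals act on cells for 48 h at up to 100 uM (eight half-log points, duplicate wells). IL6R expression is quantified by qRT-PCR after normalization to ACTB, GAPDH and POLR2A, with DMSO as baseline.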

Read-out in assay [6]: Potassium channel subfamily K member 1 (KCNK1), KCNK1 (gene 3775)
As to the kind of experiment: LTEA_HepaRG_KCNK1: Life Technologies and Expression Analysis (LTEA) Assay for Potassium channel subfamily K member 1 (KCNK1) using HepaRG (AID 2283511). An outline of the steps:
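Human HepaRG cultures receive test chemicals for 48 h in 0.5% DMSO, top concentration 100 uM with half-log dilutions. Induction or suppression of KCNK1 mRNA relative to DMSO is derived by bidirectional fitting of qRT-PCR data.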

Read-out in assay [7]: Keratin 19 (KRT19), KRT19 (gene 3880)
As to the kind of experiment: LTEA_HepaRG_KRT19: Life Technologies and Expression Analysis (LTEA) Assay for Keratin 19 (KRT19) using HepaRG (AID 2283512). Put shortly: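 KRT19 transcript levels, measured by Fluidigm qRT-PCR against three housekeeping genes, are fitted for gain or loss of signal relative to DMSO. Human HepaRG cells receive test chemicals (top 100 uM, half-log steps, 0.5% DMSO) for 48 hours.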

Read-out in assay [8]: JUN Transcription Factor, JUN (gene 3725)
As to the kind of experiment: LTEA_HepaRG_JUN: Life Technologies and Expression Analysis (LTEA) Assay for JUN Transcription Factor using HepaRG (AID 2283513). Put shortly:
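Gene-expression endpoint: JUN mRNA (qRT-PCR, normalized to three reference genes) in HepaRG cultures treated 48 h with chemicals, duplicate wells, 100 uM maximum with half-log dilutions; bidirectional fitting relative to 0.5% DMSO.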

Read-out in assay [9]: Lipase C (LIPC), LIPC (gene 3990)
As to the kind of experiment: LTEA_HepaRG_LIPC: Life Technologies and Expression Analysis (LTEA) Assay for Lipase C (LIPC) using HepaRG (AID 2283514). Put shortly:
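In this multiplexed gene-expression screen, human HepaRG cultures received test chemicals for 48 h across eight concentrations with 100 uM highest, in duplicate. Values reflect LIPC mRNA induction or suppression versus DMSO vehicle, from normalized qRT-PCR.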

Read-out in assay [10]: Lipoprotein lipase (LPL), LPL (gene 4023)
Nature of the assay: LTEA_HepaRG_LPL: Life Technologies and Expression Analysis (LTEA) Assay for Lipoprotein lipase (LPL) using HepaRG (AID 2283515). Put shortly:
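Concentration-response testing used half-log steps from 100 uM in 0.5% DMSO on human HepaRG cells, 48 h, duplicate wells. Phenobarbital 1 mM served as induction control; LPL mRNA was normalized to ACTB, GAPDH, POLR2A.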

Read-out in assay [11]: MicroRNA 122 (MIR122), gene 406906
As to the kind of experiment: LTEA_HepaRG_MIR122: Life Technologies and Expression Analysis (LTEA) Assay for MicroRNA 122 (MIR122) using HepaRG (AID 2283516). Note: the transcript read is the microRNA miR-122. Put shortly: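 Changes in transcript abundance, up or down relative to 0.5% DMSO vehicle, were scored after 48 h chemical treatment of HepaRG cells (maximum 100 uM). Quantification used TaqMan qRT-PCR normalized to housekeeping genes.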

Read-out in assay [12]: matrix metalloproteinase-10 (MMP10), MMP10 (gene 4319)
Nature of the assay: LTEA_HepaRG_MMP10: Life Technologies and Expression Analysis (LTEA) Assay for matrix metalloproteinase-10 (MMP10) using HepaRG (AID 2283517). An outline of the steps:
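In differentiated HepaRG cultures kept in 0.5% DMSO, test chemicals act for 48 h over an eight-point range with a top dose of 100 uM. Expression is then quantified by TaqMan RT-PCR against ACTB, GAPDH and POLR2A.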

Read-out in a further assay: MYC, MYC (gene 4609)
Nature of the assay: LTEA_HepaRG_MYC: Life Technologies and Expression Analysis (LTEA) Assay for MYC using HepaRG (AID 2283518). An outline of the steps: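 HepaRG, ~100,000 cells/well, collagen I; 48 h plating; serum-free induction medium; 48 h dosing, duplicate, 100 uM top, half-log, 0.5% DMSO; total RNA → qRT-PCR MYC; gain/loss fit vs DMSO.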

Read-out in assay [13]: Paternally Expressed 10 (PEG10), PEG10 (gene 23089)
Nature of the assay: LTEA_HepaRG_PEG10: Life Technologies and Expression Analysis (LTEA) Assay for Paternally Expressed 10 (PEG10) using HepaRG (AID 2283520).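 For AC50: PEG10 transcript by qRT-PCR normalised to ACTB GAPDH and POLR2A.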 An outline of the steps: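 After 48 h exposure of differentiated HepaRG cells (0.5% DMSO vehicle, eight concentrations up to 100 uM, duplicates), PEG10 mRNA was measured by TaqMan qRT-PCR. Values were normalised to endogenous control genes and analysed bidirectionally against vehicle.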

Read-out in assay [14]: Nuclear factor NF-kappa-B p105 subunit (Homo sapiens) (UniProt P19838)
Nature of the assay: LTEA_HepaRG_NFKB1: Life Technologies and Expression Analysis (LTEA) Assay for Nuclear Factor Kappa B Subunit 1 (NFKB1) using HepaRG (AID 2283521).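 For outcome: differentiated human HepaRG liver cells in serum-free induction medium; TaqMan qRT-PCR transcript normalised to ACTB GAPDH and POLR2A housekeeping genes.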 An outline of the steps:
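HepaRG, 48 h exposure; 8-pt half-log series from 100 uM in 0.5% DMSO; duplicates. Readout: NFKB1 mRNA by qRT-PCR (Fluidigm arrays), housekeeping-normalized. Gain/loss fit vs DMSO baseline.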

Read-out in assay [15]: Protein phosphatase 2A (PPP2R4), PTPA (gene 5524)
As to the kind of experiment: LTEA_HepaRG_PPP2R4: Life Technologies and Expression Analysis (LTEA) Assay for Protein phosphatase 2A (PPP2R4) using HepaRG (AID 2283522). Put shortly: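 Using HepaRG cultures maintained in 0.5% DMSO, chemicals are tested 48 h at up to 100 uM in duplicate. Induction or suppression of PPP2R4 mRNA, measured by qRT-PCR, is fitted bidirectionally against the vehicle baseline.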

Read-out in assay [16]: Phosphatase and tensin (PTEN), PTEN (gene 5728)
As to the kind of experiment: LTEA_HepaRG_PTEN: Life Technologies and Expression Analysis (LTEA) Assay for Phosphatase and tensin (PTEN) using HepaRG (AID 2283523). An outline of the steps: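 Expression of PTEN is quantified in the human liver line HepaRG following two days of dosing (top concentration 100 uM, half-log dilutions, 0.5% DMSO). Values derive from bidirectional curve fitting relative to DMSO controls.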

Read-out in assay [17]: solute carrier (SLC22A1), SLC22A1 (gene 6580)
Nature of the assay: LTEA_HepaRG_SLC22A1: Life Technologies and Expression Analysis (LTEA) Assay for solute carrier (SLC22A1) using HepaRG (AID 2283524).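 For AC50: differentiated human HepaRG liver cells in serum-free induction medium; TaqMan qRT-PCR normalized to ACTB GAPDH and POLR2A housekeeping genes.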 Put shortly: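 Transcript induction or suppression of SLC22A1 in human HepaRG cultures is scored after 48 h chemical treatment, with DMSO (0.5%) as baseline for bidirectional fitting. Concentrations span eight half-log points topping at 100 uM.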

Read-out in assay [18]: Pyruvate Dehydrogenase Kinase 4 (PDK4), PDK4 (gene 5166)
As to the kind of experiment: LTEA_HepaRG_PDK4: Life Technologies and Expression Analysis (LTEA) Assay for Pyruvate Dehydrogenase Kinase 4 (PDK4) using HepaRG (AID 2283525). An outline of the steps:
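Eight-point, half-log concentration series (max 100 uM, 0.5% DMSO) applied to differentiated HepaRG cells for 48 h in duplicate. Endpoint: PDK4 mRNA induction or repression by qRT-PCR against DMSO baseline.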

Read-out in assay [19]: matrix metalloproteinase-3 (MMP3), MMP3 (gene 4314)
Nature of the assay: LTEA_HepaRG_MMP3: Life Technologies and Expression Analysis (LTEA) Assay for matrix metalloproteinase-3 (MMP3) using HepaRG (AID 2283519). Put shortly: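 Human liver HepaRG cultures received chemicals (top concentration 100 uM, 0.5% DMSO) for 48 h in duplicate. MMP3 mRNA induction or loss was then assessed via TaqMan qRT-PCR with housekeeping-gene normalisation.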

The structures appear in SMILES notation. Active and inactive are the calls of the source. Rule for the calls: active = hit-call score of the fitted dose curve at least 0.9, where 1 is the maximum; inactive = score below 0.9.

Sequence of Nuclear factor NF-kappa-B p105 subunit (Homo sapiens) (P19838 whole entry, looked up): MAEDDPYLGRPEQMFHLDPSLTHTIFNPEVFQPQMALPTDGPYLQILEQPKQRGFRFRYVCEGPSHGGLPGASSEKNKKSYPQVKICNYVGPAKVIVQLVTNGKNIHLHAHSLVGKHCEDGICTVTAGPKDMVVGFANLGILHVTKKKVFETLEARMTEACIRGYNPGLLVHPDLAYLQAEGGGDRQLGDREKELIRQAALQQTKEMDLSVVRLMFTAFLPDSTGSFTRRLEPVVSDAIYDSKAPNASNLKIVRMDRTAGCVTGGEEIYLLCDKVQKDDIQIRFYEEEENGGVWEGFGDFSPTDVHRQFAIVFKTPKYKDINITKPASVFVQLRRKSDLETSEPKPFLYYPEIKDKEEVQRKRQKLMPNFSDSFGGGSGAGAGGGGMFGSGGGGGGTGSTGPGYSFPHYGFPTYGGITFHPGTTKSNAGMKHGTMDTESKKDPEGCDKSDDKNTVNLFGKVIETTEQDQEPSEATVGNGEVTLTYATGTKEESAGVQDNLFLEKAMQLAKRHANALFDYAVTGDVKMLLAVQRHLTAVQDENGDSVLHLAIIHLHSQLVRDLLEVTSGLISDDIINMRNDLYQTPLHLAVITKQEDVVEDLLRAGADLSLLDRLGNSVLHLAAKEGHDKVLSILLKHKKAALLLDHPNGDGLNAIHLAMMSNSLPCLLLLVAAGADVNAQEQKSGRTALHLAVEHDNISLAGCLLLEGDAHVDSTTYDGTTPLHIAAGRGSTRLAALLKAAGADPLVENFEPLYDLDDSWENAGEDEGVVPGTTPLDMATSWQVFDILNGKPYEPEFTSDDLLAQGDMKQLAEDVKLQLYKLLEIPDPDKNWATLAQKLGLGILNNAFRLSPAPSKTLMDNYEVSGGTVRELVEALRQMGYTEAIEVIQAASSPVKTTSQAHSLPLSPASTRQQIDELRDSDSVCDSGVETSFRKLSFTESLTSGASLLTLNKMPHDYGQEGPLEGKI

Broadly, the AC50 is the concentration giving half of the maximal activity seen. `O=C(OC[C@H]1O[C@@H](OC(=O)c2cc(O)c(O)c(OC(=O)c3cc(O)c(O)c(O)c3)c2)[C@H](OC(=O)c2cc(O)c(O)c(OC(=O)c3cc(O)c(O)c(O)c3)c2)[C@@H](OC(=O)c2cc(O)c(O)c(OC(=O)c3cc(O)c(O)c(O)c3)c2)[C@@H]1OC(=O)c1cc(O)c(O)c(OC(=O)c2cc(O)c(O)c(O)c2)c1)c1cc(O)c(O)c(OC(=O)c2cc(O)c(O)c(O)c2)c1`: the compound was classed as inactive in assay [1], in assay [6], in assay [7], in assay [8] and in assay [16]. Also, the AC50 in assay [2] is 6.76 µM (active); in assay [3], 9.51 µM (active); in assay [4], 10.5 µM (active); in assay [5], 15.2 µM (active); in assay [9], 8.46 µM (active); in assay [10], 15.2 µM (active). For the same compound, the half-maximal activity concentration (AC50) in assay [11] was 9.05 µM (active); in assay [12], 9.49 µM (active); in the assay with MYC, MYC (gene 4609), 6.08 µM (active); in assay [13] it was 9.75 µM (active); in assay [14], 8.67 µM (active); in [15], 3.88 µM (active). Further, the concentration at half-maximal activity (AC50) was 15.2 µM (active) in assay [17] and 24.5 µM (active) in [18].
For the compound `Cn1c(=O)cc(Oc2ccc(F)cc2F)c2cnc(NCC(C)(C)O)nc21`, the AC50 in [1] is 12.6 µM (active); in assay [7], 18.3 µM (active); in assay [10] it was 9.98 µM (active); with MYC, MYC (gene 4609) it was 22.1 µM (active); in assay [19], 22.1 µM (active). The result in assay [2], in [3], in assay [4], in assay [5], in assay [6] and in assay [8] was inactive. Besides, the compound was called inactive in assay [9], in assay [11], in assay [12], in assay [13], in [15] and in assay [16]. Besides, the result in assay [17] was inactive.
Consider `O=C1CCC(N2C(=O)c3ccccc3C2=O)C(=O)N1` (stereo not given), for which the call in assay [1], in assay [2], in [3], in assay [4], in [5] and in assay [6] was inactive. Besides, the outcome in [8] was “inactive”; in [9] it was “inactive”; in assay [10] it was “inactive”; in assay [11], “inactive”; in assay [12] it was “inactive”; in the assay with MYC, MYC (gene 4609), “inactive”. In addition, the outcome in [19], in assay [13], in assay [14], in [15], in [16] and in [17] was inactive.
